Compound activity: PubChem, National Center for Advancing Translational Sciences (NCATS)
This is a sample that favours compounds with a hit; in the whole collection about 6% have one here.
D1 potentiator = enhances dopamine response at the human D1 receptor. potentiation, % at 10 µM. P21728. HEK293 TREx D1 cells, calcium flux, dopamine EC20 potentiation. 360,000 compounds, 0.036% hits; in the data active = potentiation above about 30%; note: 0% is about no effect
D1 agonist = human D1 receptor agonism | activation, % at 2 µM | HEK293 T-REx D1 cells, calcium flux, agonist mode | P21728 | 360,000 compounds, 1% hits; in the data active = activation above about 30%; note: 0% is about no effect
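Agonism was scored from calcium flux recorded over 180 s (1 read/s) after pintool compound addition, following a 10-cycle baseline. Cells were inducible force-coupled HEK293 TREx D1, plated overnight at 30 C and loaded with no-wash calcium dye.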
D3 antag = antagonists of human D3 dopamine receptor; 360,000 compounds, 2.5% hits; AID 652054; D3R cells, DiscoveRx beta-arrestin luminescence, antagonist mode; active compounds read low; max response, negative = inhibition, %; in the data active = max response below about -50%; inconclusive = no clear call, values can overlap the other calls; note: % is set by controls: 0 for no effect and ±100 for the full control effect
Target sequence (P35462 whole entry, looked up): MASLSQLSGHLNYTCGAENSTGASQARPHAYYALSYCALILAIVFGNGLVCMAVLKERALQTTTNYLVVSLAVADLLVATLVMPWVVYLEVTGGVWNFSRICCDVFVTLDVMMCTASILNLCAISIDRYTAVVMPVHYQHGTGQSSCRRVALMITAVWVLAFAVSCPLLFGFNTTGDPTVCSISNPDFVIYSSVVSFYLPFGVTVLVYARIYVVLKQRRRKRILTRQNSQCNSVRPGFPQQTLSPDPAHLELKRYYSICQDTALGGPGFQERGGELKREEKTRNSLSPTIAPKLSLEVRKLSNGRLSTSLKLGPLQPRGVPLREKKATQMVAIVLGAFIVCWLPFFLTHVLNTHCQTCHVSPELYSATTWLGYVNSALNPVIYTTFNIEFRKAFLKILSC
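Cells plated overnight at 1500 cells/well, then exposed to library compounds with dopamine controls for 90 minutes at 37 degrees C. DiscoveRx reagent added for 30–60 minutes at room temperature; luminescence read, quantitative HTS format.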
D3 ag = activates the human D3 dopamine receptor. max activation, %. D3R DiscoveRx beta-arrestin cells, luminescence, 90 min. 410,000 compounds, 0.58% hits. P35462; in the data active = max activation above about 30%; note: 0% is about no effect
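Agonist-mode cell screen: cells plated at 1500/well and incubated overnight at 37 °C, then exposed to library compounds for 90 min at 37 °C. Detection reagent was added for 30–60 min at room temperature, and luminescence was read.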
D1 antag = antagonists of human D1 dopamine receptor. 360,000 compounds, 3.2% hits. P21728. activity change, negative = inhibition, % at 10 µM. HEK293 TREx D1 cells, calcium flux, dopamine EC80; active compounds read low; in the data active = activity change below about -30%; note: % is set by controls: 0 for no effect and ±100 for the full control effect
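Using tetracycline-induced force-coupled D1 Hek293 cells and a calcium dye, signals were followed for 180 s after compound, then for 180 s after EC80 dopamine, to detect inhibitors.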
Active calls of the source: *; u = inconclusive; x = no result given; ! = a repeat was not active.

SMILES	D1 potentiator	D1 agonist	D3 antag	D3 ag	D1 antag
CCOc1ccc(Oc2cc(N)cc([N+](=O)[O-])c2)cc1	-5.2	2.3	8.0	12.9	-25.1
CCOC(=O)CCN(Cc1ccccc1)S(=O)(=O)c1csc(C(N)=O)c1	-1.3	1.5	3.5	1.7	1.3
COc1ccccc1CCN1CCCC(CN(C)C(=O)c2ccco2)C1 (stereo not drawn)	-21.6	2.4	u	-14.5	-49.7*
CN(C)c1ccc(NC(=O)c2ccc3nsnc3c2)cc1	-7.2	0.6	-8.8	-3.6	6.0
CCOC(=O)N1CCC(NC(=O)c2cc(COc3ccccc3SC)on2)CC1	-2.7	15.8	5.1	-5.2	-33.0*
CCOc1ccc(NC(=O)c2ccc(NC(=S)NC3CCCCC3)cc2)cc1	0.8	-0.1	-68.3*	-11.5	-4.6
Cc1nc(C/C(=N\N)c2ccc(O)cc2O)cs1	-2.8	3.5	6.0	-6.9	-31.6*
CCc1ccc(-c2cc(C(=O)N/N=C/c3ccco3)[nH]n2)cc1	3.2	26.5	-9.8	-6.7	-67.3*
C/C(=C\c1ccccc1)CN1CCN(Cc2ccc(C)o2)C(CCO)C1 (stereo not drawn)	-3.8	2.3	-79.7*	-19.3	-0.4
CCc1cc(=O)oc2cc(C)c3c(-c4ccc(F)cc4)coc3c12	-2.2	-0.4	x	4.0	-0.7
CC(C)c1ccccc1Oc1c(C(F)(F)F)oc2c(CN3CCN(C)CC3)c(O)ccc2c1=O	-0.8	13.1	x	-21.6	-32.7*
O=C1/C(=C\c2ccc(O)cc2)SC(=S)N1Cc1ccccc1	-5.5	26.9	-81.9*	-24.1	-0.1
Cc1cc2nc(/C(C#N)=C\c3ccc(-c4ccccc4C(=O)O)o3)[nH]c2cc1C	-3.9	81.9*	1.2	2.5	-8.8
Nc1c(C(=O)Nc2ccc(OC(F)(F)F)cc2)sc2nc(-c3ccncc3)ccc12	-4.2	15.6	x	-6.5	-20.4
COc1ccc(CN2CCc3cc(OC)c(OC)cc3C2)cc1O	-3.6	0.7	-57.6*	-55.8	-47.8*
CC(=O)NCCOC(=O)c1nn(Cc2ccccc2)c(=O)c2ccccc12	-4.3	0.6	24.9	2.2	8.1
CC1CC(C)CN(CCCNC(=O)c2ccc3nc(N4CCOCC4)sc3c2)C1 (stereo not drawn)	0.2	1.7	-62.8*	-16.6	-13.4
Cc1c(C(=O)Nc2ccccc2)sc2nc[nH]c(=O)c12	-8.8	-1.1	3.8	3.8	-32.9*
C[C@H](NC(=O)[C@H]1N2C(=O)c3ccccc3C2SC1(C)C)C(=O)N1CCC[C@H]1CO (stereo partly drawn)	-4.7	40.0*	0.0	-13.9	6.8
Cc1cccc(/C=C2\Sc3ccc(C(=O)N4CCCCC4)cc3N(C)C2=O)c1	-0.1	3.3	-10.4	-2.3	-38.4*
COc1cc(/C=C2\SC(=O)N(CC(=O)Nc3cccc(C)c3)C2=O)cc([N+](=O)[O-])c1O	-3.9	-0.4	38.8	38.4*	-2.9
COc1cc(Cl)c(C)cc1Nc1c2c(nc3ccccc13)CCC2	-1.1	0.3	x	-14.3	0.1
Clc1ccc2nc(CN3CCCCC3)cn2c1	-1.7	-0.7	u	-27.9	10.8
COc1cccc(/C=N/NC(=O)CNC(=O)c2ccncc2)c1O	0.0	2.2	22.6	-1.5	-41.3*
C=CCNC(=O)c1onc(CS(=O)(=O)c2cc(C)cc(C)c2)c1C(=O)NCC=C	-0.9	0.1	0.0	-21.1	-8.5
SMILES	D1 potentiator	D1 agonist	D3 antag	D3 ag	D1 antag
CCCNC(=O)Nc1cc(C(=O)NCc2cccc(OCC)c2)ccc1N1CCCC1	0.5	-1.3	x	6.4	4.0
CCCNC(=O)c1ccc2c(=O)c(O)c(-c3ccc(F)cc3)[nH]c2c1	-9.1	1.2	-12.8	13.7	-58.6*
O=c1nc2ccccc2c2n1CC(CN1CCN(C(c3ccccc3)c3ccccc3)CC1)N2 (stereo not drawn)	-6.7	0.9	-77.4*	-9.6	16.6
CC(=O)Nc1ccc(NC(=O)C2Cc3c(-c4cccc(NC(C)=O)c4)ccnc3O2)cc1 (stereo not drawn)	x	x	0.0	-13.7	x
COc1ccc(C)cc1NC(=O)CCN1CCN(c2ccccc2)CC1	-5.7	0.1	u	39.3*	-15.3
Cc1cccc(NC(=S)NNC(=O)c2ccc3c(c2)OCO3)c1	-2.8	1.8	-59.1*	-12.9	-3.3
CCOC(=O)c1ccc(NC(=O)c2c(O)c3ccccc3n(C)c2=O)cc1	-4.1	-0.8	x	x	-72.9*
CCOC(=O)C1=C(COC(=O)/C=C/c2ccc(SC)cc2)NC(=O)NC1C (stereo not drawn)	-1.0	1.2	3.8	8.5	20.8
COc1ccc(Cl)cc1-c1cc(C(=O)NCc2cccc(C(F)(F)F)c2)[nH]n1	x	x	11.1	-3.0	x
O=C(NNC1=NCCC1)c1cccc(Br)c1	0.6	4.3	-58.1*	-1.5	10.0
CCNc1nc(C#N)nc2c1ncn2-c1cccc(Cl)c1	-5.3	1.2	x	x	-9.7
COc1ccc(C(=O)N(c2ccc(C)cc2)S(=O)(=O)c2ccc(C)cc2)cc1	-3.0	3.5	x	-13.9	9.9
O=C(N/N=C/c1c[nH]c2ccccc12)c1sc2ccccc2c1Cl	-10.1	-0.3	-19.5	8.7	-74.8*
Cc1ccc(CN2C(=O)CSC2c2ccc(F)cc2)cc1 (stereo not drawn)	3.6	6.3	-1.0	-1.4	-39.1*
CC(C)Cc1ccc(CC(=O)O)cc1	x	x	x	5.1	x
O=C(c1cccs1)c1cn(CCOc2ccc(F)cc2)c2ccccc12	-5.3	34.6*	x	-11.7	29.4
CCOC(=O)c1cccc(NC(=O)c2cc(C)nc3c2c(C)nn3-c2ccc(C)cc2)c1	2.5	2.8	x	12.8	1.3
CN(C)c1ccc(-c2cc[nH]c(=O)c2N)cc1	4.8	0.4	x	x	12.4
Cc1ccc(NC(=O)Cc2ccc(F)cc2)cc1	1.8	-2.4	9.2	-6.2	-8.7
CCOC(=O)C1CCN(C(=O)c2ccc(OCC(=O)Nc3cccc(C(F)(F)F)c3)c(OC)c2)CC1	-8.1	12.4	0.0	4.3	-21.3
COC(=O)N/N=C/c1ccc(OS(=O)(=O)c2ccc(C)cc2)c(OC)c1	-0.4	6.0	-19.1	-21.6	-9.0
Cc1ccc(-c2c(C(=O)N/N=C/c3cccs3)nnn2-c2nonc2N)cc1	19.8	75.7*	-0.3	1.1	41.5
O=C(NCCSc1ccc(Cl)cc1)c1ccc(CN2CCOCC2)cc1	-2.6	10.7	-9.4	-4.0	-18.2
Cc1ccc2nc(SCC(=O)NCC3CCCO3)c(C#N)cc2c1 (stereo not drawn)	-10.4	0.5	-12.2	-1.8	-31.7*
Cn1c(=O)n(C)c2cc(CNC(=O)[C@H]3O[C@@H](n4ccc(=O)[nH]c4=O)[C@H](O)[C@@H]3O)ccc21	x	x	10.4	-2.9	x
